Assay results as given in publication PMC4336329 (PLoS ONE, 2015).
Among all 310,000 compounds or so, about 2,200 (0.71%) showed an effect of 50% or more. The effect is printed as a negative number. The full list was thinned out, with strong results kept by preference.

These compounds were tested against human ether-à-go-go-related gene (hERG) potassium channel (human, UniProt Q12809) (assay: primary screen, population patch clamp on CHO cells stably expressing hERG; higher = less effect of the substance).
Sequence of human ether-à-go-go-related gene (hERG) potassium channel (Q12809 whole entry, looked up): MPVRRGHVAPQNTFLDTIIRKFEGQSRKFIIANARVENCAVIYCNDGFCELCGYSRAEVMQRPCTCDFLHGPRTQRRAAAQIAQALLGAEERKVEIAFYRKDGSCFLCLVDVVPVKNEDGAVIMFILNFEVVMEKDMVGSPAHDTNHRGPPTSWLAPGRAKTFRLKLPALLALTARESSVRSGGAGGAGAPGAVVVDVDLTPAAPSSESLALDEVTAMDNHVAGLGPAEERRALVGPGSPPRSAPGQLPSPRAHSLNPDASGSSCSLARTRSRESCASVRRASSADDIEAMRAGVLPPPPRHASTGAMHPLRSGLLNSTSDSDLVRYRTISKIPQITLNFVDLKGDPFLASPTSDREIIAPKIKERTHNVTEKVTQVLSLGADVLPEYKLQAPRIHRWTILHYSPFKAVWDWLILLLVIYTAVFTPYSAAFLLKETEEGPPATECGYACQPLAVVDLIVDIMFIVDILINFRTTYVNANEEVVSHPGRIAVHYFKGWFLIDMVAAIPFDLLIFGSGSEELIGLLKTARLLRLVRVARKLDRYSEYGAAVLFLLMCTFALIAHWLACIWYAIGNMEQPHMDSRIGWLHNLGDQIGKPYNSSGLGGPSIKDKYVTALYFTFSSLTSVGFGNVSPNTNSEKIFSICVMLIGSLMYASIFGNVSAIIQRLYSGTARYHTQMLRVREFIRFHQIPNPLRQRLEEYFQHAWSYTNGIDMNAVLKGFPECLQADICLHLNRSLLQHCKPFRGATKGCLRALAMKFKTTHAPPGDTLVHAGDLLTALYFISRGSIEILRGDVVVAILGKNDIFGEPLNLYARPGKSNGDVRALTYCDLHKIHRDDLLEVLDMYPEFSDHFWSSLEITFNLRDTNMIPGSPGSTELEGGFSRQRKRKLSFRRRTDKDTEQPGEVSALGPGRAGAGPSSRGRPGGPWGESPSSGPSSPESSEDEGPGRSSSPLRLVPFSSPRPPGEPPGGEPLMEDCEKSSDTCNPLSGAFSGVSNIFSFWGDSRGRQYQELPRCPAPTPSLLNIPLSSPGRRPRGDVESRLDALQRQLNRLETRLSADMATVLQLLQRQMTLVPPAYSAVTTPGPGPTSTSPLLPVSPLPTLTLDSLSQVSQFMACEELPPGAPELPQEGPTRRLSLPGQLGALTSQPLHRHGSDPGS

Structure (SMILES) | hERG current change (%, negative = inhibition) at 1uM
CCCCCCCN1CCC(=O)N([C@H](CO)c2ccccc2)CC1 | -25.8%
CCOC(=O)c1c(CN(CC)CC)n(C)c2cc(Br)c(O)cc12.Cl | -45%
CCC(=O)N1CCN(CCN=CC2=C(O)CC(c3ccc(OC)cc3)CC2=O)CC1 (centres unmarked) | 8.12%
COc1cccc2sc(NN)nc12 | 0.731%
N#CCCN(CCN1CCCC1)S(=O)(=O)c1ccc(-c2ccc([N+](=O)[O-])cc2)cc1 | -76.5%
CC(Sc1ccc(Cl)cc1)C(=O)Nc1ccccc1-c1ccccc1 (centres unmarked) | 17.4%
COc1ccc(-n2cc(CNC3CCN(C)CC3)c(-c3cccc(F)c3)n2)cc1 | -64.4%
COc1ccc(CCn2c(=N)c(C(=O)NC3CCCCC3)cc3c(=O)n4ccccc4nc32)cc1 | -84.1%
O=C1/C(=C2\C(=O)N(Cc3ccc(F)cc3)c3ccccc32)SC(=S)N1CCS(=O)(=O)O | 10.6%
O=C(CC1CCCCC1)NCc1ccco1 | 7.39%
Cc1cccc(NC(=O)CN2CCOCC2)c1C | 12.2%
COc1ccc(CNCCc2ccc(Cl)cc2)cc1OCc1ccccc1 | -52.2%
COc1ccc(CN2C3CCCC2CC(NC(=O)Nc2ccccc2C)C3)cc1 (centres unmarked) | -36.5%
COc1ccc(Nc2nc(N)nc(CN(C)C3CCCCC3)n2)cc1 | -17.9%
CCCCN1C(Nc2ccccc2)=NC[C@@H]1C | 16.3%
O=C(c1ccco1)N1CCN(C(=O)C2CC(=O)N(c3ccc(Cl)cc3)C2)CC1 (centres unmarked) | -80.2%
CCOc1ccc(CCNC(=O)CS(=O)(=O)Cc2nc(-c3ccc(OC)cc3)oc2C)cc1 | -0.117%
Cn1nccc1C(=O)NC1CC(C)(C)Cc2c1cnn2-c1ccc(F)cc1 (centres unmarked) | -20%
CCC1C(=O)C(C)(C)C(=O)OC1c1ccc([N+](=O)[O-])cc1 (centres unmarked) | 9.82%
O=C(CSc1n[nH]c(=O)n1Cc1ccco1)Nc1ccccc1Cl | 6.62%
CC(C)(C)CN1CCNC(=O)C1CC(=O)NCCc1cnn(-c2ccccc2)c1 (centres unmarked) | 5.53%
C=CCOc1ccccc1CN1CCSCC1 | -1.02%
CCOC(=O)C1(Cc2ccc(Cl)cc2)CCN(Cc2cnc(N)nc2)CC1 | -60.6%

Structure (SMILES) | hERG current change (%, negative = inhibition) at 1uM
CNC(=O)CSc1nc2cc(S(=O)(=O)Nc3ccccc3OC)ccc2o1 | 9.52%
COc1ccc(Cn2c(=N)c(C(=O)NCC3CCCO3)cc3c(=O)n4ccccc4nc32)cc1 (centres unmarked) | -85%
Cc1nnsc1C(=O)N1CCCC(C(=O)c2ccc(C(F)(F)F)cc2)C1 (centres unmarked) | 3.88%
O=C(c1ccccc1F)N1CCN(c2ccc([N+](=O)[O-])c3cccnc23)CC1 | -13.2%
Cc1ccc(-n2c(-c3ccccc3)c[n+]3c2CCC3)cc1.[Br-] | -2.23%
CCOc1cccc(CN2CCC(n3nccc3NC(=O)c3ccc4c(c3)OCO4)CC2)c1 | -1.26%
Cc1ccc(N(CC(O)CN2CCCCC2)S(=O)(=O)c2ccccc2[N+](=O)[O-])cc1 (centres unmarked) | -48.8%
Cc1ccc(NC(=O)CN(c2ccc(Cl)cc2)S(=O)(=O)c2cc([N+](=O)[O-])ccc2Cl)cc1 | 7.07%
CCOC(=O)c1c(CN(CC)CC)n(-c2ccccc2)c2ccc(O)cc12 | -45.6%
Cc1cc(S(=O)(=O)Nc2ccc(C(=O)NCC3(N(C)C)CCCCC3)cc2)ccc1F | -7.71%
Cc1ccc(Nc2nc(N)nc(CSc3nc(C)cc(C)n3)n2)cc1 | 8.5%
O=C(CNC(=O)c1nc[nH]c1C(=O)NCC(=O)OCc1ccccc1)OCc1ccccc1 | 10.3%
N=c1c(C(=O)NCCN2CCOCC2)cc2c(=O)n3ccccc3nc2n1CCCN1CCOCC1 | 13.2%
CCOC(=O)C1(Cc2ccc(Cl)cc2)CCN(Cc2ccon2)CC1 | 5.86%
COc1ccccc1N1CCN(C(=O)Nc2ccc([N+](=O)[O-])cc2)CC1 | -10.6%
CN(C)CCCN(C(=O)COc1ccc(Cl)cc1)c1nc2c(F)cccc2s1.Cl | -16.9%
Cc1nc2scc(C)n2c(=O)c1S(=O)(=O)Nc1ccc(N2CCOCC2)cc1 | 5.65%
Cl.OCCN1C2=NCCCN2c2ccccc21 | 10.3%
COc1cc(OC)cc(C(=O)NCCCn2ccnc2)c1 | 18.8%
CCC(=O)Nc1ccc(N2CCN(CC)CC2)c(Cl)c1 | 8.56%
COc1ccc([N+](=O)[O-])cc1N(CC(O)CN1CCCCC1)S(=O)(=O)c1ccccc1 (centres unmarked) | 2.16%
O=C(COc1ccc(Cl)cc1)N1CCN(C2CCCC2)CC1.O=C(O)C(=O)O | -68.4%
CCCSc1nc2c(c(=O)[nH]c(=O)n2C)n1Cc1ccccc1 | 2.13%

Structure (SMILES) | hERG current change (%, negative = inhibition) at 1uM
Cc1ccc(C(=O)N/C(=C\c2cn(C)c3ccccc23)C(=O)NCCCn2ccnc2)cc1 | 13.5%
COc1ccc(C(CCN2CCCCC2)c2c(O)cc(OC)cc2OC)cc1 (centres unmarked) | -71.3%
CCCCCCCC(=O)NNC(=O)c1c(O)c2ccccc2[nH]c1=O | 9.8%
CCOC(=O)C1(CCOc2ccccc2)CCN(Cc2cc(OC)c3c(c2)OCO3)CC1 | -7.24%
Cl.ClCCN1C2=NCCCN2c2ccccc21 | -1.36%
OCC1(CCOc2ccccc2)CCN(Cc2cc(Cl)ccc2O)CC1 | -0.875%
CCOC(=O)CN1CCC(c2cc(-c3ccc(Cl)cc3)n[nH]2)CC1 | 22.3%
Cc1nn(CC(=O)Nc2ccc(N3CCOCC3)cc2)c(C)c1Cl | 19.7%
Cc1cccc2c(N)c3c(nc12)N(C)CC3.O=C(O)C(=O)O | 7.57%
OC1CCCN(Cc2cccc3ccccc23)C1 (centres unmarked) | 14.7%
CCCCN(C)C(=O)C1CCN(Cc2cccc(OCc3ccccc3)c2)CC1.O=C(O)C(=O)O | -35.6%
CN(C)CCCN(C(=O)C1=COCCO1)c1nc2ccc(Br)cc2s1.Cl | -25.1%
Cn1c(SCCCC(=O)c2ccc(Br)cc2)nnc1-c1ccncc1 | -51.1%
O=S(=O)(c1ccc(Cl)cc1)N1CCN(C2CCCCCC2)CC1 | 1.61%
O=C(C1CCC1)N1CCN(c2ccnc3cc(Cl)ccc23)CC1 | -59.6%
Cc1nc(SCC(=O)NC2CCCC2)[nH]c(=O)c1C | 6.4%
Cl.OC(COc1ccc(Cl)cc1)CN1CCCCC1 (centres unmarked) | -29.8%
COCCNC(=S)NNC(=O)c1cc(C2CC2)nc2ccccc12 | 14.8%
CCOC(=O)c1ccc2c(c1)n(Cc1ccccc1)c(C)[n+]2CC.[O-][Cl+3]([O-])([O-])[O-] | 1.03%
O=C(CSc1ccc2nnc(-c3ccncc3)n2n1)Nc1ccc2c(c1)OCO2 | 13.8%
COC(=O)C(C)Sc1nc2c(c(=O)[nH]c(=O)n2C)n1CCCc1ccccc1 (centres unmarked) | -70.1%
CCOC(=O)C1(Cc2cccc(OC)c2)CCN(Cc2ccc(C)s2)CC1 | -53.1%
CCc1nc(SCC(=O)c2ccc(Cl)s2)c2oc3ccccc3c2n1 | 9.25%

Structure (SMILES) | hERG current change (%, negative = inhibition) at 1uM
O=C(CC(=O)N/N=C/c1ccccc1)NCc1ccccc1 | 8.85%
CN(Cc1ccccc1)C(=O)c1ccc(NC2=NC3CS(=O)(=O)CC3S2)cc1 (centres unmarked) | -3.47%
O=C(NC1CCCCCC1)c1ccc2nc3cc(Cl)ccc3c(=O)n2c1 | 4.2%
CCOCCCn1c(=NC(C)=O)c(C#N)cc2c(=O)n3cccc(C)c3nc21 | -7.46%
CC1(C)C2CC=C(/C=N/NC(=O)C(N)=O)C1C2 (centres unmarked) | 10.3%
COc1ccc(CCN2CCCC(CN(C)C(=O)c3ccoc3)C2)cc1 (centres unmarked) | -32.6%
COc1ccc(-n2c(NCCN(C)C)nc3sc4c(c3c2=O)CCCCC4)cc1 | -69.4%
C=CCN1C=C2C(=O)C(C)(OC(=O)CCC(=O)OC)C(=O)C(Br)=C2C=C1c1ccc(OC)cc1 (centres unmarked) | 7.67%
COc1ccc(OCC(=O)N2CCN(C(=O)COc3ccccc3)CC2)cc1 | -24.7%
Cc1ccccc1CN1CCC(n2nccc2NC(=O)c2cccnc2)CC1 | 4.68%
O=C(O)C(=O)O.OC(COCc1ccc(Cl)cc1)CN1CC=C(c2ccccc2)CC1 (centres unmarked) | -84.2%
Cc1cc(OCCCN2CCN(Cc3ccccc3)CC2)ccc1[N+](=O)[O-].O=C(O)C(=O)O | -52.5%
CCOC(=O)N1CCN(C(C)C(=O)c2c[nH]c3ccccc23)CC1 (centres unmarked) | -0.111%
COCC(=O)Nc1c(C(=O)N2CCCC2)oc2ccccc12 | 8.9%
COc1ccc(CN2CCC(CO)(CCOc3ccccc3)CC2)c(OC)c1C | -81.6%
COc1ccc(COCC(O)CN2CCC(CN3C(=O)c4cccc5cccc(c45)C3=O)CC2)cc1OC.Cl (centres unmarked) | -20.2%
COc1ccc(Cl)cc1N/C(N)=N/c1nc(C)cc(C)n1 | -79.1%
COc1cccc(CNS(=O)(=O)c2c(C(=O)N3CCCCCC3)c(C)n(C)c2C)c1 | 7.52%
COc1cc(C(=O)O)c2c(c1C)OC(=O)c1c(C)cc(O)c(C=O)c1O2 | 22.5%
C/C(Cl)=C/Cn1c(SCC(C)C)nc2c1c(=O)[nH]c(=O)n2C | 10%
COc1ccc(CNC(=O)NCc2ccc(OC)c(OC)c2)cc1OC | 17.1%
O=C(O)C(=O)O.O=C(c1ccc([N+](=O)[O-])cc1)N1CCN(Cc2ccccc2[N+](=O)[O-])CC1 | -70.1%
Cc1ccc(-c2cc(-c3ccc(C)cc3)[n+](-c3ccc(C(=O)O)cc3)c(-c3ccc(C)cc3)c2)cc1.[O-][Cl+3]([O-])([O-])[O-] | 17.7%
